The text below walks through data of PubChem BioAssay (NCI).

Structures are written as SMILES. The panel holds about 83,000 compounds, 20% with a hit somewhere; the sample as a whole holds those more often.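 Results are percent growth after 48 hours of single-concentration exposure. 100 means growth as in untreated cells, lower positive values show inhibition; negative values down to -100 show cell death.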 A number with no mark means an inactive call. The source made the active and inactive calls. Rule for the calls: active = growth percent below 10; inactive = the rest.

Among the test systems are SR leukemia; OVCAR-8 ovarian; OVCAR-5 ovarian; OVCAR-4 ovarian; SK-OV-3 ovarian; IGROV1 ovarian; OVCAR-3 ovarian; HS 578T breast; NCI/ADR-RES ovarian; T-47D breast; BT-549 breast; SW-620 colon; MCF7 breast; HCT-116 colon; HCC-2998 colon; KM12 colon; MDA-MB-435 melanoma; RPMI-8226 leukemia.
Assay in all cases: NCI-60 one-dose screen, 48 h (100 = growth as untreated, 0 = no growth, -100 = all killed)
What all share (conditions): 10 µM unless noted

In the case of `O=S(=O)(Nc1ccc(I)c(Cl)c1)c1ccc(-c2cnc(C3CC3)o2)cc1`, the growth with SR leukemia was 27.9%; in the experiment with OVCAR-8 ovarian, 38.9%; in the experiment on OVCAR-5 ovarian, 45.2%; with OVCAR-4 ovarian, 56.8%; in the experiment with SK-OV-3 ovarian, 50.2%; in the experiment on IGROV1 ovarian it was 36.3%. Also, the growth was -9.98% (active) in the experiment with OVCAR-3 ovarian; 17.9% with HS 578T breast; 14.6% in the experiment with NCI/ADR-RES ovarian; 26.9% with T-47D breast; 57.1% with BT-549 breast; 15.3% with SW-620 colon. The growth is 17% in the experiment with MCF7 breast, 26.6% in the experiment on HCT-116 colon, 59.1% with HCC-2998 colon and 32% with KM12 colon.
For the molecule `CCN1C/C(=N\S(=O)(=O)c2ccccc2)N(CC)C1=S`, the growth in the experiment with SR leukemia is 101%; with OVCAR-8 ovarian, 99.7%; in the experiment on OVCAR-5 ovarian, 103%; in the experiment on OVCAR-4 ovarian, 106%; with IGROV1 ovarian, 107%; in the experiment on OVCAR-3 ovarian it was 119%. The growth in the experiment on HS 578T breast is 105%; in the experiment on NCI/ADR-RES ovarian, 99.8%; in the experiment on T-47D breast, 102%; in the experiment on BT-549 breast it was 97.3%; in the experiment on MDA-MB-435 melanoma it was 101%; in the experiment on SW-620 colon it was 107%. Further, the growth with MCF7 breast is 97.3%; in the experiment with HCT-116 colon it was 91.5%; with HCC-2998 colon it was 98.4%; with KM12 colon, 103%.
For the molecule `CC(=O)Nc1ccc(NC(=O)Nc2cccc(-c3nc(-c4ccc(NC(=O)c5cccs5)cc4Cl)no3)c2)cc1C(F)(F)F`, the growth is -7.39% (active) in the experiment on SR leukemia; -15.8% (active) in the experiment on OVCAR-8 ovarian; -37.9% (active) with OVCAR-5 ovarian; -94.5% (active) with OVCAR-4 ovarian; -66% (active) in the experiment on SK-OV-3 ovarian; -57.6% (active) with IGROV1 ovarian. The growth was -63.4% (active) with OVCAR-3 ovarian; -28.3% (active) with HS 578T breast; 55.5% in the experiment on NCI/ADR-RES ovarian; -59.4% (active) with T-47D breast; -26.7% (active) in the experiment with BT-549 breast; -51.3% (active) in the experiment on SW-620 colon. The growth in the experiment on MCF7 breast was -58.1% (active); with HCT-116 colon it was -22.2% (active); with HCC-2998 colon, -65.1% (active); in the experiment on KM12 colon, -50.1% (active).
For `CC(=O)Nc1ccc(NC(=O)Nc2cccc(-c3nc(-c4ccc(NC(=O)c5cccnc5)cc4Cl)no3)c2)cc1C(F)(F)F`, the growth with SR leukemia was -25.1% (active); in the experiment with OVCAR-8 ovarian it was -9.07% (active); in the experiment on OVCAR-5 ovarian, -49.4% (active); in the experiment on OVCAR-4 ovarian, -53.7% (active); in the experiment with SK-OV-3 ovarian, -57.9% (active); in the experiment on IGROV1 ovarian it was -54% (active). For the same molecule, the growth in the experiment with OVCAR-3 ovarian was -63.7% (active); with HS 578T breast it was -22.9% (active); with NCI/ADR-RES ovarian, 69.2%; with T-47D breast, -43.7% (active); in the experiment on BT-549 breast, -29.9% (active); in the experiment with SW-620 colon, -62.8% (active). In addition, the growth with MCF7 breast is -61.3% (active); with HCT-116 colon, -47.4% (active); in the experiment on HCC-2998 colon, -77.6% (active); in the experiment with KM12 colon it was -46.2% (active).
Consider `COc1cnc2c(c1)C(=O)c1c-2n(CCCNCC2CC2)c(=O)c2cc(F)ccc12`, for which the growth in the experiment with RPMI-8226 leukemia was -38.5% (active); with OVCAR-8 ovarian, -61.6% (active); in the experiment on OVCAR-5 ovarian it was -6.47% (active); in the experiment with OVCAR-4 ovarian it was -4.75% (active); with SK-OV-3 ovarian, -38% (active); in the experiment on IGROV1 ovarian it was 10.3%. Moreover, the growth is 26.1% in the experiment on HS 578T breast; 5.01% (active) with NCI/ADR-RES ovarian; -21.2% (active) with T-47D breast; -0.964% (active) in the experiment on BT-549 breast; 10% with MDA-MB-435 melanoma; -29.6% (active) in the experiment on SW-620 colon. In addition, the growth with MCF7 breast is -8.09% (active); in the experiment on HCT-116 colon, -79.7% (active); with HCC-2998 colon it was -41% (active); in the experiment on KM12 colon, -8.57% (active).
For `COc1ccc2oc3c4[nH]c5ccccc5c4c4c(c3c2c1)C(=O)N(O)C4=O`, the growth in the experiment on RPMI-8226 leukemia is 91.9%; in the experiment on OVCAR-8 ovarian, 102%; in the experiment on OVCAR-5 ovarian, 109%; in the experiment with OVCAR-4 ovarian, 104%; in the experiment with SK-OV-3 ovarian, 98.9%; in the experiment with IGROV1 ovarian it was 94.9%. Moreover, the growth was 89.9% in the experiment with HS 578T breast; 101% in the experiment with NCI/ADR-RES ovarian; 97.7% in the experiment with T-47D breast; 104% in the experiment with BT-549 breast; 106% in the experiment on MDA-MB-435 melanoma; 92.1% in the experiment with SW-620 colon. Also, the growth with MCF7 breast was 90.3%; in the experiment with HCT-116 colon, 104%; in the experiment on HCC-2998 colon, 101%; in the experiment on KM12 colon it was 101%.
Regarding `Cn1cc(-c2nn3cc(-c4cccnc4)nc3s2)c2ccccc21`, the growth was 30.4% with RPMI-8226 leukemia; 36.4% in the experiment with OVCAR-8 ovarian; 36.6% in the experiment on OVCAR-5 ovarian; 76.6% with OVCAR-4 ovarian; 50.7% in the experiment on SK-OV-3 ovarian; 40.2% with IGROV1 ovarian. Moreover, the growth in the experiment on HS 578T breast is 31.3%; in the experiment with NCI/ADR-RES ovarian, 18.9%; with T-47D breast, 27.7%; in the experiment on BT-549 breast, 22.2%; with MDA-MB-435 melanoma it was -39.1% (active); in the experiment on SW-620 colon, 17.1%. The growth is 15.8% with MCF7 breast, 16.8% in the experiment on HCT-116 colon, 60.2% in the experiment on HCC-2998 colon and 29.6% with KM12 colon.
For `CCNCCCn1c2c(c3cc(OC)c(OC)cc3c1=O)C(=O)c1cc(OC)cnc1-2`, the growth in the experiment on RPMI-8226 leukemia is -34.9% (active); with OVCAR-8 ovarian, 14.1%; in the experiment with OVCAR-5 ovarian it was 46.2%; in the experiment on OVCAR-4 ovarian it was 6.87% (active); with SK-OV-3 ovarian it was -32.1% (active); in the experiment with IGROV1 ovarian it was 32.3%. In addition, the growth with HS 578T breast is 80.2%; in the experiment with NCI/ADR-RES ovarian, 26.9%; in the experiment with T-47D breast, -0.933% (active); with BT-549 breast it was 27.3%; in the experiment on MDA-MB-435 melanoma it was 38%; with SW-620 colon it was 37.1%. Further, the growth in the experiment with MCF7 breast is 8.05% (active); with HCT-116 colon, 0.589% (active); in the experiment with HCC-2998 colon it was 43.4%; in the experiment with KM12 colon, 45.4%.
Consider `O=C(Cn1cc(CN2C(=O)c3ccc([N+](=O)[O-])cc3C2=O)nn1)Nc1ccccc1Br`, for which the growth was 102% in the experiment on RPMI-8226 leukemia; 116% in the experiment with OVCAR-8 ovarian; 106% with OVCAR-5 ovarian; 113% in the experiment with OVCAR-4 ovarian; 90.5% with SK-OV-3 ovarian; 97.5% in the experiment with IGROV1 ovarian. Also, the growth in the experiment with HS 578T breast was 110%; with NCI/ADR-RES ovarian, 99.3%; with T-47D breast it was 104%; with BT-549 breast, 115%; with MDA-MB-435 melanoma, 109%; with SW-620 colon, 97.4%. The growth in the experiment with MCF7 breast was 94.3%; with HCT-116 colon it was 98.8%; with HCC-2998 colon, 101%; in the experiment on KM12 colon, 102%.
